The list is not random: actives were taken first. Their share in the collection is about 10%.
G9a block: G9a (human) methyltransferase inhibition | Q96KQ7 | G9a H3K9 monomethylation, AlphaScreen, 2 h | Potency, µM (highest dose often 102 µM), for the others: at the highest dose activity, negative = inhibition, most hits filed as inhibitors | 350,000 tested, 8.8% active | AID 504332; note: % is set by controls: 0 for no effect and ±100 for the full control effect; nearly all actives have a fitted effect of over 75% in size
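Readings reflect AlphaScreen signal from monomethyl-H3K9 antibody detection. HMT at 20 nM; substrate b-H3K9 500 nM; cofactor SAM 20 uM; 2 h RT reaction; compounds tested as titrations in qHTS with 15 min preincubation.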
GLS inhibitor: inhibitors of human glutaminase (GLS); O94925; GLS enzymatic activity, qHTS titration; Potency, µM (doses to about 45.5 µM), inactives show top-dose activity change, negative = inhibition, most hits filed as inhibitors; 410,000 tested, 0.21% active; AID 624170; note: % is set by controls: 0 for no effect and ±100 for the full control effect
Target sequence (O94925 whole entry, looked up): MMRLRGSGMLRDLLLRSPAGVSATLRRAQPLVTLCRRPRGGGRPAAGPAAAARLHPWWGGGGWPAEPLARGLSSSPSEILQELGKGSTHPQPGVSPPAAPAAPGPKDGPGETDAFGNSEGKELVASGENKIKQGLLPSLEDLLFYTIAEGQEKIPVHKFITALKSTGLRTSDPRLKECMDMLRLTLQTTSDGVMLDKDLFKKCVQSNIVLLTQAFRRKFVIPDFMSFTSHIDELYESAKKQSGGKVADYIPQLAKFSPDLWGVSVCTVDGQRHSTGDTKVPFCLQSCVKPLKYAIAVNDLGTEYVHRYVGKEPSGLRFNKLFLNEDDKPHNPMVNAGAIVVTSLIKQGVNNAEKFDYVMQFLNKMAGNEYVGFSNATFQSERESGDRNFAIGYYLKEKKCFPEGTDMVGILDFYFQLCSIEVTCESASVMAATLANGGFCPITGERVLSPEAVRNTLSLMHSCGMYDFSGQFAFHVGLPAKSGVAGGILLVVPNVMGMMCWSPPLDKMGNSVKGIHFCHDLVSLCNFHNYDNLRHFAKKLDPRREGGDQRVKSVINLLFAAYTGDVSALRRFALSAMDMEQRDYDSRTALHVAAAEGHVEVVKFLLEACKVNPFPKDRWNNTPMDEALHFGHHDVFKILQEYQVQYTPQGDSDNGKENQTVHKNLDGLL
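Assay buffer: 45 mM KH2PO4 pH 8.2, 0.02% Tween-20. hKGA acts on L-glutamine (1 mM solution added); product glutamate is reported by an oxidase/peroxidase Amplex Red coupling, with fluorescence taken at baseline and 30 min.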
L3MBTL1 block: L3MBTL1 (human) inhibition; Q9Y468; AID 485360; Potency, µM (highest dose often 57.1 µM), for inactives: at the top dose activity, negative = inhibition, usual class: inhibitors; 230,000 tested, 0.66% active; AlphaScreen L3MBTL1–H3K9me1 peptide binding; note: % is set by controls: 0 for no effect and ±100 for the full control effect; nearly all actives have a fitted effect of over 60% in size
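AlphaScreen assay: L3MBTL1 (50 nM final) was preincubated 30 min at room temperature with biotinylated H3(1-15)K9me1 peptide (75 nM final), then 30 min with library compounds; streptavidin donor and nickel chelate acceptor beads (10 ug/mL final) added, 30 min dark.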
BAZ2B inh: inhibitors of human BAZ2B bromodomain. 360,000 tested, 4.4% active. AlphaScreen BAZ2B-H3K14Ac peptide displacement. Potency, µM (series often up to 114 µM), for the others: at the top dose activity change, negative = inhibition, hits mostly inhibitors; note: % is set by controls: 0 for no effect and ±100 for the full control effect; nearly all actives have a fitted effect of over 60% in size
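AlphaScreen displacement of biotin-H3(5-23)K14Ac peptide (50 nM final) from BAZ2B (50 nM final) in PBS pH 7.4, 0.01% Tween-20; complex preformed 30 min RT, then compounds (top 110 uM) 30 min RT, beads 20 min dark.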
HP1b binding inh: HP1-beta chromodomain-methylated histone interaction inhibition; P83916; AlphaScreen HP1-beta / biotin-H3K9me3 peptide binding; Potency, µM (top dose mostly 114 µM), inactives show at the highest dose activity change, negative = inhibition, actives largely listed as inhibitors; 390,000 tested, 0.56% active; AID 540317; note: nearly all actives have a fitted effect of over 70% in size
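Compound inhibition of the preformed complex between 50 nM HP1-beta and 50 nM biotinylated H3K9me3 peptide was read by AlphaScreen. Buffer was PBS pH 7.4 with 0.01% Tween-20. Incubations ran 30 min at room temperature, with 10 ug/mL donor/acceptor beads.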
JMJD2A Tudor: inhibitors of human JMJD2A Tudor domain | Potency, µM (titrated, usually from 114 µM), inactives show top-dose activity change, negative = inhibition, usual class: inhibitors | AlphaScreen JMJD2A-Tudor / H3K4me3 peptide binding | O75164 | AID 504339 | 390,000 tested, 4.4% active; note: % is set by controls: 0 for no effect and ±100 for the full control effect; nearly all actives have a fitted effect of over 50% in size
Active calls of the source: *; ? = inconclusive; nt = not tested or not shown; ! = not confirmed by another sample; [ ] = remark or other dose. Calls come from the whole dose curve; as a rule, active = well fitted curve in the direction sought with a large enough effect; inconclusive = small, poorly fitted or top-dose-only effect, or another doubt; inactive = no such curve, though single readings can be large; an effect the other way counts as inactive or inconclusive. Potency is the fitted concentration of half-maximal effect.

SMILES	G9a block	GLS inhibitor	L3MBTL1 block	BAZ2B inh	HP1b binding inh	JMJD2A Tudor
Cc1c(Cl)cccc1NC(=O)CCOc1ccccc1	?	-0.7%	nt	4.8%	39.1%	-6.9%
Cc1ccc2sc(N(CCCN(C)C)C(=O)CCS(=O)(=O)c3ccccc3)nc2c1C	15.8µM*	2.2%	nt	-30.9%	48.4%	-1.0%
Cc1ccc(Cn2c(N/N=C/c3ccncc3)nc3c2c(=O)n(C)c(=O)n3C)cc1	20.5%	?	-16.9%	-32.5%	?	-10.5%
Cc1[nH]c2ccccc2c1/C=N/NC(=O)CCC(=O)NCc1ccccc1	-6.0%	?	-6.1%	-21.5%	-24.1%	11.2µM*
CC(=O)Oc1cccc(C(=O)O)c1OC(C)=O	?	-1.5%	nt	nt	nt	nt
O=[N+]([O-])c1ccc(Cl)c(/C=N/n2c(C3CCCCC3)n[nH]c2=S)c1	?	4.6%	7.4%	-2.4%	2.8%	?
CC(C)OC(=O)Cn1c(-c2ccccc2)c(-c2ccccc2)nnc1=O	nt	-9.0%	nt	-15.2%	42.3%	-9.8%
Cc1ccc(S(=O)(=O)N2CCOCC2)cc1C(=O)Nc1ccc(N2CCCCCC2)cc1	0.3%[0.501 µM]	-0.2%	?	39.8µM*	?	22.4µM*
COc1ccc(C(=S)N2CCC(C(N)=O)CC2)cc1Br	?	-0.9%	-0.5%	-1.4%	-19.6%	-16.8%
O=C1CN(C(=O)N[C@@H](Cc2ccccc2)C(=O)N[C@@H](C(=O)O)c2ccccc2)c2ccccc2N1	-8.5%[59 µM]	6.4%	nt	-4.6%	18.3%	31.6µM*
CCc1cccc(C)c1NC(=O)CN1C(=O)C2(SCC(=O)N2c2cccc(F)c2)c2ccccc21 (stereo unspecified)	-24.7%[59 µM]	3.6%	nt	-2.0%[57.1 µM]	54.2%	-21.7%
Clc1nc(NCc2ccco2)c2[nH]cnc2n1	nt	nt	nt	nt	5.1%[57 µM]	-1.5%[57.1 µM]
CC(=O)N1CCc2cc(C(=O)CN3CCN(C(=O)c4ccco4)CC3)ccc21	12.6µM*	10.2%	3.5%	-24.0%	27.1%	-25.4%
COc1ccc(C(=O)CN2CCN(S(=O)(=O)c3ccc(C(C)C)cc3)CC2)cc1	-34.1%[59 µM]	5.1%	nt	-17.9%	16.6%	-22.0%
CCOc1ccc(OCC)c(NC(=O)c2nnn(CC(=O)Nc3cc(Cl)ccc3OC)c2N)c1	-1.9%[59 µM]	-0.7%	nt	nt	13.8%	-9.0%
NC(N)=[N+]1CCc2ccccc2C1	3.16µM*	nt	nt	nt	nt	nt
COc1ccc(C(=O)Nc2cc3c(cc2C(=O)O)OCCCO3)c(OC)c1	18.4%[59 µM]	-6.1%	nt	-0.3%	0.0%	-7.7%
Cc1ccc(Cc2nc3ccccc3nc2SCC(=O)N2CCCCC2)cc1	7.8%[59 µM]	-4.1%	nt	13.1%	29.8%[57 µM]	-7.5%
CC(=O)c1ccc(OCC(=O)Nc2cccc(S(=O)(=O)N3CCCC3)c2)cc1	20µM*	-3.6%	6.2%	-2.2%	21.6%	-16.4%
O=C(CSc1nc2nn(-c3ccccc3)c(=O)c-2c2n1CCCCC2)c1ccc(O)c(O)c1	-40.1%[2.33 µM]	10.4%	8.91µM*	10µM*	28.2µM*	11.2µM*
CCCCC/C=C/C=C1/C(=O)C=C[C@@H]1C/C=C\CCCC(=O)O	22.4µM*!	nt	nt	nt	nt	nt
c1ccc(Nc2c(-c3ccco3)nc3ccccn23)cc1	?	14.4%	-4.0%	50.1µM*	-19.2%	-33.6%
O/N=C1\CCC\C1=C/c1ccco1	56.2µM*	-6.1%	-7.0%	?	2.5%	-25.0%
O=[N+]([O-])c1ccccc1/C=C/C=N/n1c(-c2cc(-c3ccccc3)n[nH]2)n[nH]c1=S	nt	0.0%	?	-32.3%	1.1%	50.1µM*
Cc1ccc([N+](=O)[O-])cc1NC(=O)/C=C/C(=O)O	-9.0%[12.7 µM]	-0.5%	10.8%	79.4µM*	26.7%	-15.7%
SMILES	G9a block	GLS inhibitor	L3MBTL1 block	BAZ2B inh	HP1b binding inh	JMJD2A Tudor
Cc1ccccc1N(CC(=O)N/N=C/c1ccc(N(C)C)cc1)C(=O)c1ccccc1	?	36.0%	nt	56.2µM*	?	20µM*
N#Cc1c(NC(=S)NC(=O)c2ccccc2)sc2c1CCN(CCc1ccccc1)C2	39.8µM*	nt	-5.4%	-11.6%	nt	nt
COc1ccc(S(=O)(=O)NCCCN2CCOCC2)cc1F	14.0%	-12.6%	nt	-3.1%	21.8%	-9.6%
O=C1ON=C(c2ccccc2)/C1=C/c1ccccc1	44.7µM*	21.1%	0.9%	-27.0%	37.1%	-24.6%
COc1ccc(C)cc1S(=O)(=O)NCC(c1ccc(N(C)C)cc1)N1CCc2ccccc21 (stereo unspecified)	10µM*	4.7%	nt	10µM*	?	14.1µM*
COc1ccccc1-n1cnnc1SCC(=O)Nc1nc(C)c(Cl)cc1Cl	-4.6%[59 µM]	10.5%	10.0%	6.1%	24.8%	-11.1%
COc1ccc(Br)cc1CN1CCC(N2CCCC2)CC1	25.1µM*	-1.9%	-9.1%	31.6µM*	?	?
Cc1nc(-c2ccc(Cl)cc2)sc1CCNC(=O)C(=O)Nc1ccc2c(c1)OCO2	-4.8%[59 µM]	4.5%	nt	-1.8%	12.4%[57 µM]	-16.3%
CC(=O)N1c2ccc(S(=O)(=O)N3CCN(c4cc(Cl)ccc4C)CC3)cc2CC1C (stereo unspecified)	-13.9%[59 µM]	0.7%	nt	-0.5%	23.1%	-9.6%
Cc1ccc(Nc2nnc(SCC(=O)Nc3cccc(S(=O)(=O)NC4=NCCCCC4)c3)s2)cc1	-2.2%[2.33 µM]	12.7%	-6.9%	?	0.3%	-35.8%
CC(C)Cc1nnc(NC(=O)CN2C(=O)NC3(CCCC3)C2=O)s1	?	-4.8%	4.2%	9.5%	27.4%	-6.2%
CN(C)c1ccc(C2C3CCCc4ccccc4C3=NN2C)cc1 (stereo unspecified)	10µM*	18.3%	?	31.6µM*	?	25.1µM*
COc1cccc(Nc2nc(-c3ccccc3)c3cc(C)ccc3n2)c1	76.1%[59 µM]	3.6%	nt	41.5%	118.3%	59.5%
COc1ccc(C)c2sc(N(CCCN(C)C)C(=O)CS(=O)(=O)c3ccc(F)cc3)nc12	3.2%[59 µM]	6.7%	-12.5%	-3.0%	14.2%	-15.7%
C=C1CCN(C(Cc2ccccc2)C(=O)NCc2ccc(Cl)c(Cl)c2)S(=O)(=O)c2ccccc21 (stereo unspecified)	nt	nt	nt	nt	30.2%	-9.0%
O=C(Cn1c(SCCOc2ccc(Cl)cc2)nc2ccccc21)N1CCCCC1	-11.7%[59 µM]	1.8%	nt	-9.6%	49.6%	-5.0%
COc1ccc(C(=O)NC(=S)NCc2cccnc2)cc1Br	-50.9%	13.4%	-8.3%[11.4 µM]	?	69.2%	-20.6%
Cc1cc(C)n2ncc(C(=O)Nc3ccc(Cl)c(Cl)c3)c2n1	39.8µM*	8.3%	-2.5%	-10.5%	?	-24.6%
